Experimental data from PubChem BioAssay.
For some assays here: Measured potencies and affinities stand elsewhere. Activity calls are given as the source filed them. Unless noted, the rule behind the calls is not given here.

Assays:
[1] = antimalarial activity against Dd2 strain (AID 2302;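 active = growth inhibition above 50% at the single 2 µM test dose, taken to imply half-maximal potency below 2 µM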;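 note: 0% = DMSO untreated growth and 100% = chloroquine plus artemisinin killed control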); conditions: P. falciparum Dd2 in RBCs, LDH growth readout, 72 h; at 2 µM; active compounds read high
[2] = human hepatoma cell viability loss – ATP luminescence, cytotoxicity control for P. falciparum antimalarial project, primary screen (AID 2303;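 active = inhibition above 50%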;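 note: 0% = DMSO wells and 100% = digitonin-killed cells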); conditions: HepG2 viability, 24-48 h, at 10 µM, active compounds read high
[3] = molecular target: L-lactate dehydrogenase (Plasmodium falciparum (isolate CDC / Honduras)) (UniProt Q27743); assay: PfLDH activity inhibition – cell lysate, 3D7 strain, counter-screen for P. falciparum growth inhibition project (AID 2304);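 note: 0% = vehicle and 100% = reference inhibitor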; conditions: P. falciparum 3D7 crude extract, LDH APAD/NBT absorbance; at 2 µM; active compounds read high
Sequence of L-lactate dehydrogenase (Plasmodium falciparum (isolate CDC / Honduras)) (Q27743 whole entry, looked up): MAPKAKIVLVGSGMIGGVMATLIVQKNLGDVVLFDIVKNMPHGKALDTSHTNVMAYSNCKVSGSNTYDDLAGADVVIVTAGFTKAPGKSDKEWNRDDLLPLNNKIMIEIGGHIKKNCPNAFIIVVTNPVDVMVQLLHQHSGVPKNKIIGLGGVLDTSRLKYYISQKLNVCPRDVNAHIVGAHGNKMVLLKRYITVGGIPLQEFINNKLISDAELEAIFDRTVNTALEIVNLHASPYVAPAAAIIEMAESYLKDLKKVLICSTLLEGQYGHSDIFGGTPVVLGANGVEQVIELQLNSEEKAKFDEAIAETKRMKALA

[4] = inhibition of 3D7 malaria parasite growth – strain 3D7 (AID 2306);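 note: 0% = DMSO wells and 100% = chloroquine plus artemisinin control wells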; conditions: P. falciparum 3D7 erythrocytic growth, LDH absorbance, 72 h; at 2 µM; active compounds read high
[5] = molecular target: Calcium-dependent protein kinase 1 (Plasmodium falciparum (isolate 3D7)) (UniProt P62344); assay: PfCDPK1 kinase inhibitors, biochemical, TCAMS library (AID 1159585; cut-off not given, nearly all actives have IC50 up to about 0.98 µM;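 note: inhibitors leave more ATP so luminescence rises with inhibition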); conditions: recombinant PfCDPK1, Kinase-Glo ATP depletion luminescence
Sequence of Calcium-dependent protein kinase 1 (Plasmodium falciparum (isolate 3D7)) (P62344 whole entry, looked up): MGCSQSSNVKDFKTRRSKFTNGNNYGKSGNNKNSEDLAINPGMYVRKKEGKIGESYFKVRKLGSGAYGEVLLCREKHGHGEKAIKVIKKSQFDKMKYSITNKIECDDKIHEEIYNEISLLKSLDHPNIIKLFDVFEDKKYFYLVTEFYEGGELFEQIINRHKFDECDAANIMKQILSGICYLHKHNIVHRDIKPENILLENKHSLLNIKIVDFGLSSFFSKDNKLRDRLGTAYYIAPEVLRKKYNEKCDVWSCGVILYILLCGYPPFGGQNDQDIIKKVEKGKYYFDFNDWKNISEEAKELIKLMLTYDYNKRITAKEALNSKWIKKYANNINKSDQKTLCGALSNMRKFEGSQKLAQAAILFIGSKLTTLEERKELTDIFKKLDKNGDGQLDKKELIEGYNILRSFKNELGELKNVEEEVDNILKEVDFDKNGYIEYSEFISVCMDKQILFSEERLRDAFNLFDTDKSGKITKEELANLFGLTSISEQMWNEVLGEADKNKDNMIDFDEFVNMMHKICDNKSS

[6] = molecular target: Plasmodium falciparum protein kinase 6 (PK6, PF3D7_1337100) (UniProt Q8IDW1); assay: PfPK6 kinase inhibitors, biochemical, TCAMS library (AID 1159586); conditions: recombinant PfPK6, Kinase-Glo ATP depletion luminescence
Sequence of Plasmodium falciparum protein kinase 6 (PK6, PF3D7_1337100) (Q8IDW1 1-305): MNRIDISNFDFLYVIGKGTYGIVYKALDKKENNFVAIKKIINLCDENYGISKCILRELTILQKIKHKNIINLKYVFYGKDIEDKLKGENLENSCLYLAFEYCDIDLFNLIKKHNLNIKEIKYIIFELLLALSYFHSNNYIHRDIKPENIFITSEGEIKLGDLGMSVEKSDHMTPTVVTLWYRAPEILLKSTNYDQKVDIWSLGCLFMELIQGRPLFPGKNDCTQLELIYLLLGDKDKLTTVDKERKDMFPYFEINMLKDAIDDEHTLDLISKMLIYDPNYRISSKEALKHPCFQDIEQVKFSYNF

[7] = molecular target: Protein kinase 7 (PK7), Plasmodium falciparum 3D7 (PF3D7_0213400) (UniProt Q7YTF7); assay: inhibition of Plasmodium PK7 catalytic activity – biochemical, TCAMS antimalarial set, Kinase-Glo luminescence (AID 1159587); conditions: recombinant PfPK7, Kinase-Glo ATP depletion luminescence
Sequence of Protein kinase 7 (PK7), Plasmodium falciparum 3D7 (PF3D7_0213400) (Q7YTF7 1-343): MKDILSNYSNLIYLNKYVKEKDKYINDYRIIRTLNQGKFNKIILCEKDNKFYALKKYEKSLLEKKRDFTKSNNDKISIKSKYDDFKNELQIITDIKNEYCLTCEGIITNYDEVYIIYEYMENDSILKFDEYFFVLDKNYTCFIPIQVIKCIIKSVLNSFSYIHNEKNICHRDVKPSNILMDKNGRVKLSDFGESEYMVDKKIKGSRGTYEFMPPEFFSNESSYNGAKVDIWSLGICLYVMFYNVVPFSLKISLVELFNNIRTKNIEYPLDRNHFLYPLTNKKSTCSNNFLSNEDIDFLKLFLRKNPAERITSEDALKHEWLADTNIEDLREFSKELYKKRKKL

[8] = molecular target: Calcium-dependent protein kinase 4 (Plasmodium falciparum (isolate 3D7)) (UniProt Q8IBS5); assay: PfCDPK4 kinase inhibitors, biochemical, TCAMS library (AID 1159588; cut-off not given, nearly all actives have IC50 up to about 0.91 µM); conditions: recombinant PfCDPK4, Kinase-Glo ATP depletion luminescence
Sequence of Calcium-dependent protein kinase 4 (Plasmodium falciparum (isolate 3D7)) (Q8IBS5 whole entry, looked up): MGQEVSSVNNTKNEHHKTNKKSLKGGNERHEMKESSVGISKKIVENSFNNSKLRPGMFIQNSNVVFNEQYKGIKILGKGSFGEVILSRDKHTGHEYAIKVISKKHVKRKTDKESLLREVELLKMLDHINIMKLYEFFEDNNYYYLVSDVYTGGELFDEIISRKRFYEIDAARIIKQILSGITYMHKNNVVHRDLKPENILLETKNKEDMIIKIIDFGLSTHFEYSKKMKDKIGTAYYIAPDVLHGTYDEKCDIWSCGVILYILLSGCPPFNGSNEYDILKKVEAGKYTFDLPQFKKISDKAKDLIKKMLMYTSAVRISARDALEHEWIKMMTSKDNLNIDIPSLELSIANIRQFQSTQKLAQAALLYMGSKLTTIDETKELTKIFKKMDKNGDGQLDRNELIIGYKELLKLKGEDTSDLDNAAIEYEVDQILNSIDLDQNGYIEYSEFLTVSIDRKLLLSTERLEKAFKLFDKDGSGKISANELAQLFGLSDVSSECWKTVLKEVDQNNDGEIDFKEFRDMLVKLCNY

O=S(=O)(c1cc(Cl)sc1Cl)N(CCC(O)(C(F)(F)F)C(F)(F)F)Cc1cccc(O)c1
inactive: inhibition [2] -4% | inhibition [3] 5% | outcome [5] | outcome [6] | outcome [7] | outcome [8]
active: growth inhibition [1] 97% | growth inhibition [4] 98%

CCCCCCNC(=O)C1Cc2c([nH]c3ccc(C)cc23)C2(CCN(CCc3ccccc3)CC2)N1 (stereo not given)
inactive: growth inhibition [1] 24% | inhibition [2] 31% | inhibition [3] 4% | outcome [5] | outcome [6] | outcome [7] | outcome [8]
active: growth inhibition [4] 85%

Nc1nc(N)c2c(Cc3ccccc3)cccc2n1
inactive: growth inhibition [1] 3% | inhibition [3] -7% | outcome [5] | outcome [6] | outcome [7] | outcome [8]
active: inhibition [2] 68% | growth inhibition [4] 94%

CN(C)c1ccc(-c2cscc2C(=O)NC2CCCN(Cc3cccnc3)C2)cc1 (stereo not given)
active: growth inhibition [1] 70% | growth inhibition [4] 89%
inactive: inhibition [2] 5% | inhibition [3] 0% | outcome [5] | outcome [6] | outcome [7] | outcome [8]

Cc1[nH]c(C)c(-c2ccc(-c3ccc(Cl)cc3)nc2)c(=O)c1Br
active: growth inhibition [1] 96% | growth inhibition [4] 97%
inactive: inhibition [2] 21% | inhibition [3] 3% | outcome [5] | outcome [6] | outcome [7] | outcome [8]

CC(C)CNCc1ccc(-c2ccc(CN(CCCN3CCN(C)CC3)C(=O)CCC3CCCC3)cc2)cc1
inactive: inhibition [3] 5% | outcome [5] | outcome [6] | outcome [7] | outcome [8]
active: growth inhibition [1] 87% | inhibition [2] 50% | growth inhibition [4] 96%

Cc1cc(Cl)c(S(=O)(=O)NC(C)(C)C)cc1OCC(=O)NC1CCCCC1
inactive: inhibition [2] 10% | inhibition [3] -5% | outcome [5] | outcome [6] | outcome [7] | outcome [8]
active: growth inhibition [1] 53% | growth inhibition [4] 93%

Oc1ccc(CCNCCCCNCCc2ccc(Cl)cc2)cc1O
inactive: growth inhibition [1] -1% | inhibition [2] 33% | inhibition [3] -1% | outcome [5] | outcome [6] | outcome [7] | outcome [8]
active: growth inhibition [4] 94%

CCOc1ccc(N2CCN(CCCCNC(=O)c3ccc(NC(=O)c4ccc(Cl)cc4)cc3)CC2)c(OCC)c1
active: growth inhibition [1] 65% | growth inhibition [4] 102%
inactive: inhibition [2] 36% | inhibition [3] 2% | outcome [5] | outcome [6] | outcome [7] | outcome [8]

COc1cc(NC(=O)NC(CCN2CCC3(CCc4ccccc43)CC2)c2ccc(Cl)c(Cl)c2)cc(OC)c1OC (stereo not given)
inactive: inhibition [3] 6% | outcome [5] | outcome [6] | outcome [7] | outcome [8]
active: growth inhibition [1] 66% | inhibition [2] 66% | growth inhibition [4] 90%

COc1ccc2ncc(C#N)c(CCN3CCC(NCc4ccc5c(n4)NC(=O)CS5)CC3)c2n1
inactive: growth inhibition [1] 17% | inhibition [2] 9% | inhibition [3] -1% | outcome [5] | outcome [6] | outcome [7] | outcome [8]
active: growth inhibition [4] 89%

O=C(Nc1cccc(CN2CCCN(Cc3ccccc3)CC2)c1)c1ccc(-c2ccccc2)cc1
active: growth inhibition [4] 85%
inactive: growth inhibition [1] 8% | inhibition [2] 45% | inhibition [3] -1% | outcome [5] | outcome [6] | outcome [7] | outcome [8]

CN(C(=O)c1nn(-c2ccccn2)c2nccc(-c3cccs3)c12)C1CCCCC1
inactive: growth inhibition [1] 1% | inhibition [2] 4% | inhibition [3] -1% | outcome [5] | outcome [6] | outcome [7] | outcome [8]
active: growth inhibition [4] 87%

COc1cc(-c2cc(-c3ccc(OCCN(C)C)cc3)[nH]c2-c2ccncc2)ccc1Cl
inactive: inhibition [2] 28% | inhibition [3] -2% | outcome [5] | outcome [6] | outcome [7] | outcome [8]
active: growth inhibition [1] 100% | growth inhibition [4] 101%

Cc1cc(-c2cnc(N)c(-c3ccc(N4CCN(C)CC4)nc3)c2)cc(C)c1O
active: growth inhibition [4] 91%
inactive: growth inhibition [1] 33% | inhibition [2] -12% | inhibition [3] 7% | outcome [5] | outcome [6] | outcome [7] | outcome [8]

COc1ccccc1N1CCN(C(C(=O)NCc2ccc3c(c2)OCO3)c2ccc3c(c2)OCCCO3)CC1 (stereo not given)
inactive: growth inhibition [1] 13% | inhibition [2] 15% | inhibition [3] 5% | outcome [5] | outcome [6] | outcome [7] | outcome [8]
active: growth inhibition [4] 88%

CCCCc1cc(NCc2ccncc2)nc(Nc2ccc(OC)cc2)n1
active: growth inhibition [4] 93%
inactive: growth inhibition [1] 22% | inhibition [2] 11% | inhibition [3] 0% | outcome [5] | outcome [6] | outcome [7] | outcome [8]

CS(=O)(=O)Nc1ccc(-c2ccc3ccnc(N)c3c2)cc1
inactive: inhibition [2] 31% | inhibition [3] -3% | outcome [5] | outcome [6] | outcome [7] | outcome [8]
active: growth inhibition [1] 75% | growth inhibition [4] 85%

Cc1cccc2[nH]c(-c3cccc(-c4ccc(NC(=O)Nc5cccc(C#N)c5)cc4)c3)nc12
inactive: inhibition [3] 6% | outcome [5] | outcome [6] | outcome [7] | outcome [8]
active: growth inhibition [1] 91% | inhibition [2] 50% | growth inhibition [4] 101%

O=C(NCCCCCN1CCC(c2c[nH]c3ccccc23)CC1)c1ccc(-c2cccnc2)cc1
active: growth inhibition [4] 89%
inactive: growth inhibition [1] 10% | inhibition [2] 29% | inhibition [3] 1% | outcome [5] | outcome [6] | outcome [7] | outcome [8]

Nc1nc(N)c2cc(CNc3ccc(Cl)c(Cl)c3)ccc2n1
active: growth inhibition [1] 55% | inhibition [2] 62% | growth inhibition [4] 93%
inactive: inhibition [3] 5% | outcome [5] | outcome [6] | outcome [7] | outcome [8]

N/C(=N\c1cccc(Cc2ccc([N+](=O)[O-])cc2)n1)Nc1ccccc1
active: growth inhibition [4] 96%
inactive: growth inhibition [1] 19% | inhibition [2] 28% | inhibition [3] 4% | outcome [5] | outcome [6] | outcome [7] | outcome [8]

NC(=O)c1cnc2ccc(-c3cncs3)cc2c1Nc1ccc(F)c(Cl)c1
active: growth inhibition [1] 99% | growth inhibition [4] 97%
inactive: inhibition [2] 3% | inhibition [3] 6% | outcome [5] | outcome [6] | outcome [7] | outcome [8]

CC(O)C1CCCCN1C(=O)c1ccc(-c2ccc(-c3nc4ccccc4[nH]3)s2)cc1 (stereo not given)
inactive: inhibition [2] 33% | inhibition [3] -2% | outcome [5] | outcome [6] | outcome [7] | outcome [8]
active: growth inhibition [1] 98% | growth inhibition [4] 101%

c1cc(CN2CCCCC2)cc(-c2csc(-c3nc4ccccc4[nH]3)c2)c1
active: growth inhibition [4] 90%
inactive: growth inhibition [1] 16% | inhibition [2] 26% | inhibition [3] 4% | outcome [5] | outcome [6] | outcome [7] | outcome [8]

COC1CCC(C(=O)Nc2ccc(-c3cccc(-c4nc5ccc(C(F)(F)F)cc5[nH]4)c3)cc2)CC1 (stereo not given)
inactive: growth inhibition [1] 48% | inhibition [3] -2% | outcome [5] | outcome [6] | outcome [7] | outcome [8]
active: inhibition [2] 69% | growth inhibition [4] 85%

CC[C@H](C)CNC(=O)c1ccnc(-c2cccc(CN3CCC(N4CCCC4)CC3)c2)c1
active: growth inhibition [4] 97%
inactive: growth inhibition [1] 12% | inhibition [2] -8% | inhibition [3] -2% | outcome [5] | outcome [6] | outcome [7] | outcome [8]

O=C(Nc1cccc(-c2cccc(CN3CCCC3)c2)c1)c1cccc(Cl)c1
active: growth inhibition [4] 89%
inactive: growth inhibition [1] 30% | inhibition [2] 44% | inhibition [3] -2% | outcome [5] | outcome [6] | outcome [7] | outcome [8]

Oc1ccc(-c2ccccc2)cc1CN1CCCCCC1
active: growth inhibition [1] 85% | growth inhibition [4] 95%
inactive: inhibition [2] 6% | inhibition [3] 2% | outcome [5] | outcome [6] | outcome [7] | outcome [8]

COc1ccc(CN(C)CCOc2ccc(NC(=O)c3cccc4c(=O)c5cc(SC)ccc5[nH]c34)cc2)cc1OC
active: growth inhibition [1] 98% | inhibition [2] 67% | growth inhibition [4] 96%
inactive: inhibition [3] 1% | outcome [5] | outcome [6] | outcome [7] | outcome [8]

COc1ccc(Nc2ncc3c(-c4cccc(NC(=O)Cc5cccc(F)c5)c4)c[nH]c3n2)cc1OC
active: growth inhibition [1] 68% | growth inhibition [4] 101%
inactive: inhibition [2] 24% | inhibition [3] 2% | outcome [5] | outcome [6] | outcome [7] | outcome [8]

COC(=O)C(Cc1ccccc1)C(CSCc1ccc(OC)cc1)C(=O)N[C@@H](C(=O)OC(C)(C)C)c1ccc(C(C)(C)C)cc1 (stereo not given in full)
inactive: growth inhibition [1] 44% | inhibition [2] -1% | inhibition [3] 2% | outcome [5] | outcome [6] | outcome [7] | outcome [8]
active: growth inhibition [4] 93%

O=C(/C=C/c1ccc(Cl)c(Cl)c1)NCCCCCN1CCCC(C(=O)Nc2ccc(Cl)c(Cl)c2)C1 (stereo not given)
active: inhibition [2] 53% | growth inhibition [4] 100%
inactive: growth inhibition [1] 11% | inhibition [3] -1% | outcome [5] | outcome [6] | outcome [7] | outcome [8]

Cc1cc(-c2ccc3c(c2)CCN(CCC2CCC(NC(=O)/C=C/c4ccccc4F)CC2)CC3)on1 (stereo not given)
inactive: growth inhibition [1] 13% | inhibition [2] 26% | inhibition [3] -4% | outcome [5] | outcome [6] | outcome [7] | outcome [8]
active: growth inhibition [4] 94%

Cc1ccccc1OCC(O)CNC1CCC(NCC(O)COc2ccccc2C)CC1 (stereo not given)
active: inhibition [2] 96% | growth inhibition [4] 98%
inactive: growth inhibition [1] 24% | inhibition [3] 0% | outcome [5] | outcome [6] | outcome [7] | outcome [8]

COc1cc(F)c2ncc(Cl)c([C@H](O)CN3CCC(NCc4ccc5c(n4)NC(=O)CO5)CC3)c2c1
inactive: inhibition [2] 14% | inhibition [3] -1% | outcome [5] | outcome [6] | outcome [7] | outcome [8]
active: growth inhibition [1] 99% | growth inhibition [4] 99%

N#Cc1cccc(CN2CCCN(Cc3ccc(C(=O)Nc4ccc(Cl)cc4)cc3)CC2)c1
inactive: growth inhibition [1] 21% | inhibition [2] 48% | inhibition [3] 1% | outcome [5] | outcome [6] | outcome [7] | outcome [8]
active: growth inhibition [4] 98%

CC(NC(=O)NC1CCC(CCN2CCCc3ccccc32)CC1)c1cccc2ccccc12 (stereo not given)
inactive: inhibition [2] -4% | inhibition [3] -1% | outcome [5] | outcome [6] | outcome [7] | outcome [8]
active: growth inhibition [1] 83% | growth inhibition [4] 90%

Oc1ccc(-c2ccccc2)cc1CN1CCCCC1
active: growth inhibition [1] 70% | growth inhibition [4] 93%
inactive: inhibition [2] 3% | inhibition [3] -1% | outcome [5] | outcome [6] | outcome [7] | outcome [8]

O=C(O)c1cc(OCC(O)COc2ccc(O)c(C(=O)O)c2)ccc1O
inactive: growth inhibition [1] 6% | inhibition [2] 9% | inhibition [3] 5% | outcome [5] | outcome [6] | outcome [7] | outcome [8]
active: growth inhibition [4] 99%
